In PubChem BioAssay (Tox21):
Results filed as inconclusive are left out. Active and inactive are the calls of the source. Calls follow the shape of the dose curve; as a rule, active = well fitted cell-killing curve with a large enough effect in the repeat runs; inconclusive = weak or mixed curves, or effect the other way; inactive = flat fitted curve, though single readings scatter.

Test: cAMP Responsive Elements (CRE) small molecule antagonists, cell-based qHTS assay: qHTS cell viability counter screen (AID 2060913); also: nearly all actives have a fitted effect of over 40% in size; also: potency is read from the fitted curve at half-maximal effect
Details: CRE-bla HEK293T viability, CellTiter-Glo luminescence, 5 h; series mostly up to 92.4 µM; viability change, negative = cytotoxic: at the top concentration
Outline: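 HEK293T CRE-bla, 2,000 cells/well, 18 h preincubation; cpd in DMSO + NKH477 0.25 uM final, 3 h 37 C/5% CO2; LiveBLAzer 2 h RT, then CellTiter-Glo 30 min RT, luminescence.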
% is scaled to controls: 0 for no effect and ±100 for the full control effect.

| Structure (SMILES) | Potency | viability change, negative = cytotoxic |
| --- | --- | --- |
| O=S(=O)(O)OOS(=O)(=O)O | inactive |  |
| COC(=O)N(C(=O)N1COC2(C(=O)OC)Cc3cc(Cl)ccc3C2=N1)c1ccc(OC(F)(F)F)cc1 (centres undefined) |  | 5.68% [at 42.5 µM] (inactive) |
| CCOC(=O)CP(=O)(OCC)OCC |  | 3.36% (inactive) |
| Oc1ccc2c3c1O[C@H]1[C@@H](O)C=C[C@H]4[C@@H](C2)NCC[C@@]341 |  | -2.4% (inactive) |
| O=[N+]([O-])c1cc(Cl)c(Cl)cc1Cl |  | -9.18% (inactive) |
| O=[N+]([O-])c1cc([N+](=O)[O-])c2ccccc2c1 |  | 0.77% (inactive) |
| COc1cc(C[C@@H](C)N)c(OC)cc1Br |  | -4.6% (inactive) |
| CC(C)=CC1C(C(=O)OCN2C(=O)C3=C(CCCC3)C2=O)C1(C)C (centres undefined) | inactive |  |
| CNC(=O)NC(O)C(Cl)(Cl)Cl (centres undefined) |  | -0.0939% [at 42.5 µM] (inactive) |
| O=NN1CCNCC1 |  | -7.15% (inactive) |
| O=C(NC(=O)c1ccccc1Cl)Nc1ccc(OC(F)(F)F)cc1 |  | 2.92% (inactive) |
| ClC(Cl)(Cl)Br | inactive |  |
| CO/C=C(/C(=O)OC)c1ccccc1Oc1cc(Oc2ccccc2C#N)ncn1 | 65.2 µM (active) |  |

Test: cAMP Responsive Elements (CRE) small molecule agonists, cell-based qHTS assay: qHTS cell viability counter screen (AID 2060914); also: nearly all actives have a fitted effect of over 50% in size
Details: CRE-bla HEK293T viability, CellTiter-Glo luminescence, 5 h; series mostly up to 92.4 µM; activity change, negative = cytotoxicity: at the top concentration
Outline: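 Luminescence read-out (CellTiter-Glo, 30 min RT) of ATP-based viability in CRE-bla HEK 293T cells, run in the same wells as the β-lactamase reporter assay after 3 h compound treatment at 37 °C.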

| Structure (SMILES) | Potency | activity change, negative = cytotoxicity |
| --- | --- | --- |
| Nc1ccc(-c2ccccc2)cc1 | inactive |  |
| O=C(Cl)OCCOCCOC(=O)Cl |  | -1.83% (inactive) |
| C#CC(C)(C)O |  | -10.3% (inactive) |
| Clc1ccc(-c2ccccc2)cc1 |  | 4.63% (inactive) |
| CCC(C)(c1ccc(O)cc1)c1ccc(O)cc1 |  | 7.34% (inactive) |
| N=C(N)[Se] |  | -8.28% (inactive) |
| C=CC(C)=O |  | 0.688% (inactive) |
| COC(=O)N(C(=O)N1COC2(C(=O)OC)Cc3cc(Cl)ccc3C2=N1)c1ccc(OC(F)(F)F)cc1 (centres undefined) |  | -5.21% [at 42.5 µM] (inactive) |
| CCOC(=O)CP(=O)(OCC)OCC |  | 0.446% (inactive) |
| CC(C)=CC1C(C(=O)OCN2C(=O)C3=C(CCCC3)C2=O)C1(C)C (centres undefined) |  | -14.6% [at 42.5 µM] (inactive) |
| O=NN1CCNCC1 |  | 1.18% (inactive) |
